# Compound activity as filed in PubChem.
# HCMV inh: human cytomegalovirus inhibition | HFF cells, HCMV-luciferase reporter, 72 h; hits give low values | activity change, negative = inhibition, % at 57.5 µM | 4.5% of 410,000 active | AID 1259415; in the data active = activity change below about -60%; inconclusive = no clear call, values can overlap the other calls; inactive = above about -39%; also: % is scaled to controls: 0 for no effect and ±100 for the full control effect
#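 Compounds were evaluated in HFFs infected with an HCMV luciferase reporter virus (MOI 1 PFU/cell). Luciferase in lysates collected 72 h post infection served as the replication measure.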
# SARS PLP yeast: blocks SARS-CoV papain-like protease in a yeast assay; S. cerevisiae expressing SARS-CoV PLpro, growth rescue; Potency, µM (doses to about 32.9 µM), without a hit: at the highest dose activity, positive = growth rescue, actives largely listed as activators; 0.19% of 330,000 active; AID 485353; calls by dose curve; also: potency is read from the fitted curve at half-maximal effect; 0% is about no effect; nearly all actives have a fitted effect of over 55% in size
# HCV inh: blocks hepatitis C virus; Huh7.5.1 HCVcc-Cre infection, luciferase reporter, 44 h; Potency, µM (series often up to 41.8 µM), for the others: top-dose activity change, negative = inhibition, most hits filed as inhibitors; 3.4% of 340,000 active; AID 651820; also: potency is read from the fitted curve at half-maximal effect; % is scaled to controls: 0 for no effect and ±100 for the full control effect
#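 Infectious HCV cell culture screen: compound-treated cells (1,000/well, pre-plated 4 h) are infected with HCVcc-Cre at roughly 0.5 moi and grown 44 h. Infection is quantified by luciferase signal after 15 min substrate incubation at room temperature.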
# Pf growth 96h: P. falciparum growth inhibition at 96 hour, primary screen for plastid delayed-death inhibitors; P. falciparum luciferase reporter growth, 96 h; Potency, µM (series often up to 28.7 µM), for the others: at the top dose activity change, negative = inhibition, usual class: inhibitors; 6.9% of 320,000 active; also: potency is read from the fitted curve at half-maximal effect; % is scaled to controls: 0 for no effect and ±100 for the full control effect
#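 Cell-based qHTS: luciferase-tagged P. falciparum in erythrocytes (2% hematocrit, 0.05% parasitemia final) incubated with compounds for 96 hours, 37 C, 5% CO2; luciferase detection reagent then added and luminescence measured.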
# Pf growth 48h: inhibits P. falciparum growth in the first generation, 48 h; P. falciparum luciferase growth in erythrocytes, 48 h; AID 504832; 5.9% of 310,000 active; Potency, µM (top dose mostly 28.7 µM), without a hit: at the highest dose activity change, negative = inhibition, usual class: inhibitors; also: potency is read from the fitted curve at half-maximal effect; % is scaled to controls: 0 for no effect and ±100 for the full control effect
#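 A one-generation exposure of luciferase-tagged malaria parasites in RPMI 1640/Albumax erythrocyte culture, 37 C and 5% CO2. Inhibition is inferred from decreased luminescence after adding detection reagent.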
# Sm TGR inh: blocks Schistosoma mansoni thioredoxin glutathione reductase; Q962Y6; purified TGR, DTNB reduction, TNB absorbance 405 nm; Potency, µM (titrated, usually from 114 µM), for inactives: at the highest dose activity change, negative = inhibition, hits mostly inhibitors; 3% of 360,000 active; AID 485364; also: potency is read from the fitted curve at half-maximal effect; % is scaled to controls: 0 for no effect and ±100 for the full control effect; nearly all actives have a fitted effect of over 60% in size
#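 Kinetic colorimetric format: TGR-catalysed, NADPH-driven DTNB reduction monitored via TNB absorbance. Enzyme dispensed at 20 nM; compound exposure 15 min at room temperature before reaction start.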
# * marks the source's active call; other numbers are inactive results; i = inactive; ? = inconclusive; nt = not tested or not shown; [ ] = another dose, or the depositor's remark. Compounds with a hit are over-represented: about 15% of the library has one in this group of screens. Unless noted, calls follow the shape of the dose curve; as a rule, active = well fitted curve in the direction sought with a large enough effect; inconclusive = small, poorly fitted or top-dose-only effect, or another doubt; inactive = no such curve, though single readings can be large; an effect the other way counts as inactive or inconclusive.
SMILES,HCMV inh,SARS PLP yeast,HCV inh,Pf growth 96h,Pf growth 48h,Sm TGR inh
CCOC(=O)c1sc2nc(SCC#N)n(CCCN3CCCC3=O)c(=O)c2c1C,-9,0%,?,?,10µM*,4%
Cn1c(CS(=O)Cc2c(Cl)cccc2Cl)nnc1SCc1c(Cl)cccc1Cl (stereo unspecified),-13,-3%,-22%,4.7µM*,?,-1%
CC(=O)c1ccc(N=Cc2c(O)n(-c3cc(Cl)ccc3N3CCOCC3)c(=O)c3ccccc23)cc1,-8,-1%,14%,nt,0.66µM*,-3%
O=C(Nc1ccccc1)C1=C[C@@H](C2CCCCC2)C[C@@H](OCCCCO)O1,?,-1%,0.32µM*,0%,98%,-31%
OC1=C(O)c2nc3cc(F)ccc3nc21,37,0%,18%,29%,28%,13µM*
Cc1ccccc1Cn1ccc(=NCc2ccccc2)cc1,-98*,6%,26%,0.33µM*,0.74µM*,-13%
O=S1(=O)CC(N2CCSCC2)CN1Cc1cn(Cc2cccc(C(F)(F)F)c2)nn1 (stereo unspecified),8,nt,nt,nt,nt,nt
Cn1c(NC(=S)Nc2ccccc2)nc2ccccc21,59,8.9µM*,-17%,?,?,-19%
COc1ccc(C(=O)O/N=C(\N)c2ccccc2)c(OC)c1,-78*,-56%,?,-72%,-66%,0%
CN(C)c1ccc(CNC(=O)Cc2ccc(NC(=O)N3CCCCc4ccccc43)cc2)cc1,31,nt,nt,nt,nt,0%
Cc1cc(Cl)ccc1NC(=O)Cn1nnc2sc(-c3ccccc3)cc2c1=O,8,nt,nt,nt,nt,7%
CCCCNC(=O)C(Cc1ccccc1)NS(=O)(=O)c1ccc2c(c1)c(=O)n(C)c(=O)n2C (stereo unspecified),?,7%,2%,?,nt,0%
C[C@H](NC(=O)c1[nH]cnc1C(=O)Nc1ccc(CNC(=O)OC(C)(C)C)cc1)C(=O)OC(C)(C)C,32,0%,?,9.3µM*,13µM*,0%
O=C1CNC(=O)/C(=C\c2ccccc2)N1,-28,0%,12%,31%,13%,0%
Cc1nc2ccccc2c(=O)n1-c1ccc(NC(=O)c2ccccc2[N+](=O)[O-])cc1,-3,nt,nt,nt,nt,2%
CN(C)C(CNC(=O)C1CCN(S(=O)(=O)c2ccccc2C(F)(F)F)CC1)Cc1ccccc1 (stereo unspecified),-20,9%,-9%,9.3µM*,?,-3%
CCN(CC)CCn1c(=N)n(CC(O)COc2ccccc2C)c2ccccc21 (stereo unspecified),-99*,nt,nt,nt,nt,-3%
O=c1cc(-c2ccc(C3CCCCC3)cc2)[nH][nH]1,-35,1%,22%,13%,-29%,4%
COc1ccc(Cn2nnnc2C(c2cc3ccc(OC)cc3[nH]c2=O)N2CCCCCC2)cc1 (stereo unspecified),-6,-7%,-5%,8%,9.3µM*,18µM*
CC1(Cc2ccccc2OC(F)(F)F)C(=O)Nc2ccc(OC(F)(F)F)cc21 (stereo unspecified),-76*,nt,nt,nt,nt,nt
COc1ccc(C(CNC(=O)c2cncc(Br)c2)N(C)C)cc1 (stereo unspecified),-39,1%,9%,?,-2%,1%
O=C(c1ccc(Cl)c(S(=O)(=O)N2CCCC2)c1)N1CCN(c2ccccc2)CC1,?,1%,?,14%,-20%[5.75 µM],-7%
CCN1CCN(c2ccc(S(=O)(=O)N3CCCCC3)cc2NC(=O)/C=C/c2ccc(OC(F)F)cc2)CC1,-29,0%,?,4.1µM*,9.3µM*,-7%
COc1cc2c(cc1OC)C(c1ccccc1)N(C(=O)c1ccccc1F)CC2 (stereo unspecified),3,-7%,-27%,?,nt,1%
COc1ccc(C2CC(c3ccccc3F)=NN2c2ccc(S(N)(=O)=O)cc2)cc1 (stereo unspecified),15,23%,-1%,nt,nt,nt
SMILES,HCMV inh,SARS PLP yeast,HCV inh,Pf growth 96h,Pf growth 48h,Sm TGR inh
CC(C)(C)c1nn2cnnc2n(/N=C/c2ccc(O)cc2)c1=O,18,-16%,8%,?,1%,4%
Cc1cc2cc(CN(Cc3ccc4c(c3)OCO4)Cc3nnnn3C3CCCC3)c(=O)[nH]c2cc1C,-38,6%,-14%,52%,?,3%
O=C(c1ccc(S(=O)(=O)N2CCOCC2)cc1)N1CCN(c2cccc(Cl)c2)CC1,12,-1%,15%,nt,-4%,12%
Cc1cc(C(=O)Nc2ncn(Cc3ccc(F)cc3)n2)ccc1[N+](=O)[O-],-9,1%,-11%,30%,-11%,8%
CC(C)(C)c1ccc(CNc2cc(N3CCOCC3)ccc2[N+](=O)[O-])cc1,3,-7%,10µM*,0%,13µM*,5%
COc1cccc(NC(=S)N2CCN(C(c3ccccc3)c3ccccc3)CC2)c1,-20,?,?,31%,26%,11%
CCOCCCn1c(=S)[nH]c2cc3c(cc2c1=O)OCO3,1,-3%,-10%,6%,18%,4%
CCC(C)(C)n1nnnc1C(c1cc2cc(OC)ccc2[nH]c1=O)N1CCc2ccccc21 (stereo unspecified),-7,6%,-30%,3%,10µM*,-16%
Cc1ccc(-c2nnc(C3CCN(S(=O)(=O)c4ccc(C)c(C)c4)CC3)o2)cc1,?,nt,nt,nt,nt,-14%
Cc1ccc(/C=N/NC(=O)c2ccc3nc[nH]c3c2)o1,-60*,1%,12%,-7%,?,-1%
CC1(C)NC(=O)N(CCSc2ccc(Cl)cc2)C1=O,?,1%,7%,?,nt,3%
COc1ccc(-n2c(CN3CCOCC3)nc3ccc([N+](=O)[O-])cc3c2=O)c(OC)c1,51,1%,-14%,-14%,nt,45µM*
Cc1ccc2c(CC(=O)Nc3ccc(S(=O)(=O)N4CCCCC4)cc3)coc2c1C,22,nt,nt,nt,nt,5%
Cc1ccc(C(=O)NC(=C(Cl)Cl)S(=O)(=O)c2ccc(Cl)cc2)cc1,-11,-1%,?,6%,5%,nt
COc1ccc(CC(=O)Nc2ccc(C#N)c(Cl)c2)cc1S(=O)(=O)N1CCOCC1,19,-4%,?,?,-13%,13µM*
CN(C)c1ccc(/C=C(\C#N)C(=O)Nc2nc3c(s2)CCN(Cc2ccccc2)C3)cc1,-3,2%,-1%,-14%,nt,-8%
O=C(NCCc1ccc(Cl)cc1)C1CCN(S(=O)(=O)c2ccc(-n3cnnn3)cc2)CC1,?,4%,-11%,?,?,2%
c1ccc(-n2nnnc2SCCCSc2nc3ccccc3s2)cc1,109,-6%,?,4.1µM*,nt,1%[11.4 µM]
CC(=O)NC1[C@H](O)C[C@@](O)(C(=O)O)O[C@H]1[C@H](O)[C@H](O)CO (stereo partly specified),nt,nt,nt,-7%,-3%,nt
CCOC(=O)c1c(S(=O)(=O)Nc2ccc(C)c(F)c2)c(C)n(C)c1C,17,-2%,22%,9.3µM*,12%,-2%
Cc1ccc(Cn2c(SCC(N)=O)nc3c2c(=O)n(C)c(=O)n3C)cc1,97,5%,11µM*,nt,2%,5%
